Experimental findings from PubChem BioAssay are described below.

The nature of the experiment: EMT-state selective cytotoxicity in co-culture – imaging, PC-3E GFP, TEM4-18 mCherry, primary screen (AID 1345086).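 Further: cells exposed to compound for 72 h before imaging.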 Conditions: PC-3E GFP / TEM4-18 mCherry co-culture, imaging cell counts; measured here: mesenchymal TEM4-18 mCherry cell survival; at 1 µM.
As for `COc1c(N2CC[C@@H](CN)C2)c(F)cc2c(=O)c(C(=O)O)cn(CCc3ccccc3)c12`, the normalised cell number was 1.

Regarding `O=C1N=NC(=O)N1c1ccccc1`, the normalised cell number is 1.03.

In the case of `CC(C)(C)Oc1c(F)c(F)nc(F)c1Cl`, the normalised cell number turned out to be 0.76.

The compound `COC(=O)c1ccc(C(CC(C)C)NC(C)=O)o1` (centres undefined) registered a normalised cell number of 1.12.

`COC(=O)[C@@]12Oc3ccc(-c4ccc5c(c4O)C(O)=C4C(=O)C[C@H](C)[C@H](O)[C@]4(C(=O)OC)O5)c(O)c3C(O)=C1C(=O)C[C@H](C)[C@@H]2O` had a normalised cell number of 1.1.

Regarding `CC(=O)OCC(=O)[C@@]1(O)CCC2C3C[C@H](C)C4=CC(=O)C=CC4(C)C3[C@@H](O)CC21C` (some centres undefined), the normalised cell number amounted to 1.27.

In the case of `O=C(Cc1ccncc1)c1ccc(F)cc1`, the normalised cell number came out at 0.95.

As for `C[C@@H]1C[C@H](O)[C@@H](O)CO1`, the normalised cell number stood at 1.05.

`O=C(/C=C/c1ccccc1)O[C@H]1C[C@@H](O)[C@]2(O)C=CO[C@@H](O[C@@H]3O[C@H](CO)[C@@H](O)[C@H](O)[C@H]3O)C12` (some centres undefined) showed a normalised cell number of 0.95.

For `O=C(NCC[C@H](O)C(=O)O)OCc1ccccc1`, the normalised cell number worked out at 1.14.

`COC(=O)CCC(C)[C@H]1CCC2C3C(C[C@H](O)[C@@]21C)[C@@]1(C)CC[C@@H](O)C[C@H]1C[C@H]3O` (some centres undefined) came in with a normalised cell number of 1.02.

The compound `COC(=O)C1O[C@H](OCc2ccccc2)[C@@H](OC(=O)c2ccccc2)[C@@H](OC(=O)c2ccccc2)C1O` (some centres undefined) yielded a normalised cell number of 1.2.

In turn, `NCCC[C@H](N)CC(=O)NC1CNC(=O)[C@H]([C@H]2C[C@H](O)N=C(N)N2)NC(=O)/C(=C/NC(N)=O)NC(=O)[C@H](CO)NC(=O)[C@H](CO)NC1=O` (some centres undefined) yielded a normalised cell number of 1.02.

The compound `COC(=O)[C@@H](C)Oc1ccc(O)cc1` yielded a normalised cell number of 1.18.
